# Experimental data: PubChem BioAssay AID2751 (The Scripps Research Institute Molecular Screening Center, 2010)
# Several values for one entry are separate records, joined by “and”; a condition that tells them apart may be missing. Equal values may be shown once. Out of some 320,000 compounds screened, about 2,200 (0.69%) were called active. The sample holds actives, similar compounds and a random draw of the others, so the mix is not that of the screen. Rule as the data show it: active = inhibition above about 43%; inactive = the rest. Some structures have more than one record in an assay (separate samples or runs), and their calls can disagree.
# Target: Prolyl endopeptidase-like (Homo sapiens) (UniProt Q4J6C6)
# Test: human PREPL activity-probe blockers – biochemical, fluorescence polarization, primary screen (AID 2751);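 also: 0% = enzyme with DMSO and 100% = wells lacking enzyme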
# Details: recombinant PREPL, fluorescence polarization activity-based probe; at 5.96 µM; stronger effect = higher value
# Prolyl endopeptidase-like (Homo sapiens), sequence (Q4J6C6 whole entry, looked up): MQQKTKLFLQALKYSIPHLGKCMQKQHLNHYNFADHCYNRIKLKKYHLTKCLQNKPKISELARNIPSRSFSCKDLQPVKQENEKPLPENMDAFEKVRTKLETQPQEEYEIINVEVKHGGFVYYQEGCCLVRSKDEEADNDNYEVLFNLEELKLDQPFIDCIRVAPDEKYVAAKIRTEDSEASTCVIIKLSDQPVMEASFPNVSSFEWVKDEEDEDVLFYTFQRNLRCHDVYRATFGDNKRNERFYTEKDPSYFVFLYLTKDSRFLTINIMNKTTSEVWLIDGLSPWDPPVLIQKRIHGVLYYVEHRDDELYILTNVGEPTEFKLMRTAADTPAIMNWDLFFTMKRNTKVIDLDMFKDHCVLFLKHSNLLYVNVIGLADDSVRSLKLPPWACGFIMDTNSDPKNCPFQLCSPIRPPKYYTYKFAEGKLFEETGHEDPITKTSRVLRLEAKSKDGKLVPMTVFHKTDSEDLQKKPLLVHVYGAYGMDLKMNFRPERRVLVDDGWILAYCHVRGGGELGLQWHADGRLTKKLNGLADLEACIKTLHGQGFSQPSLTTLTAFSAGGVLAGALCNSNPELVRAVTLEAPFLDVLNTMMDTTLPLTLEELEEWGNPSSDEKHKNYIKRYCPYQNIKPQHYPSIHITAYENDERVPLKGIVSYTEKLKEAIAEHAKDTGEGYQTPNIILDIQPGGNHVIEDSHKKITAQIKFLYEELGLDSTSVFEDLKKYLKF
row,Compound,inhibition
1,NS(=O)(=O)c1ccc(CNC(=O)c2ccc(Cl)cc2[N+](=O)[O-])cc1,13.1% (inactive)
2,CC(C)Cc1nc(N2CCOCC2)c(C#N)c2c1CCC2,2.59% (inactive)
3,Cn1c(CCN2CCCC2)nc2cc(NS(=O)(=O)c3ccccc3)ccc21,-19% (inactive)
4,Cc1cc(-c2nnc(SCC(=O)Nc3ccc(F)cc3)n2N)n[nH]1,-0.73% (inactive)
5,CCn1nc(C(=O)NNS(=O)(=O)c2cc(/C=C/C(=O)O)cc(OC)c2OC)c2ccccc2c1=O,1.44% (inactive)
6,CCc1ccc(/C=C2\SC(N3CCOCC3)=NC2=O)cc1,19.1% (inactive)
7,O=C(c1ccco1)N1CCN(C(=O)C2CCCN(S(=O)(=O)c3cccc4nsnc34)C2)CC1 (centres undefined),-5.71% (inactive)
8,Cc1ccccc1OCC(=O)Nc1ccc(N2CCN(C(=O)C(C)C)CC2)c(Cl)c1,49.4% (active)
9,Cc1ccccc1NC(=O)C1CCCN(C(=O)NCc2ccccc2)C1 (centres undefined),10.1% (inactive)
10,Cc1ccc(/C=N/NC(=O)c2cc3ccccc3cc2O)o1,13.4% (inactive)
11,Cc1ccc(N2CCN(/N=C/c3cccs3)CC2)cc1,10.6% (inactive)
12,COc1cccc(NC(=O)CN2CCN(CC(=O)Nc3ccccc3Cl)CC2)c1,-3.67% (inactive)
13,O=C(CSc1ncnc2sccc12)N1CCN(C(=O)c2cccs2)CC1,6.26% (inactive)
14,CCC(=O)N1CCN(c2ccccc2NC(=O)COc2cccc(C)c2C)CC1,12.6% (inactive)
15,c1ccc2c(NCC3CCCO3)nc(-c3ccncc3)nc2c1 (centres undefined),5.66% (inactive)
16,Cc1ccccc1OCC(=O)Nc1ccc2c(c1)ncn2C,8.18% (inactive)
17,O=C(O)CSCc1ccc(C(=O)O)o1,7.09% (inactive)
18,CN(NS(=O)(=O)c1cccs1)c1ncc(C(F)(F)F)cc1Cl,-0.65% (inactive)
19,COc1ccc(NC(C)=O)cc1NC(=O)CN1CCN(C2c3ccccc3-c3ccccc32)CC1,43.8% (active)
20,CC(=O)N1CCN(c2ccc(NCc3ccc(C(C)C)cc3)cc2)CC1,66.9% (active)
21,CN(CC(=O)Nc1ccc(Cl)c(C(F)(F)F)c1)C(=O)CCC(=O)c1ccccc1,1.31% (inactive)
22,Cc1n[nH]c(C)c1S(=O)(=O)N1CCCC(C(=O)Nc2ccc(Br)cc2)C1 (centres undefined),-17.7% (inactive)
23,CCN(CC(=O)Nc1c(F)cccc1F)C(=O)c1cnc(C)cn1,3.72% (inactive)

row,Compound,inhibition
1,N#C/C(=C/c1ccc(N2CCCCC2)o1)C(=O)NCCc1c[nH]c2ccccc12,80.7% (active)
2,CCCNCc1cc(OCC)c(OCC(=O)Nc2ccccc2)cc1Br,-9.46% (inactive)
3,CCNc1c(NS(=O)(=O)c2ccc(C3CCCCC3)cc2)c(=O)oc2ccccc12,10.3% (inactive)
4,O=C(NCc1ccccc1Cl)C1CCC(CNc2c(N3CCCCC3)c(=O)c2=O)CC1 (centres undefined),0.19% (inactive)
5,COC(=O)[C@H]1[C@H]2C[C@H]3c4[nH]c5ccccc5c4CCN3C[C@@H]2CC[C@@H]1O,16.7% (inactive) and 45.8% (active)
6,S=C(NCCC1=CCCCC1)Nc1ccccc1,9.47% (inactive)
7,Nc1c(C(=O)c2cccs2)sc2nsc(SCCN3CCCCC3)c12,48.1% (active)
8,O=C(c1cncc(Br)c1)N1CCN(c2ccc([N+](=O)[O-])cc2)CC1,17.6% (inactive)
9,C=C1C2C[C@H](O)C(C)(C)[C@@]2(O)[C@H](O)C[C@]23C[C@@](C)(O)[C@H](CC[C@H]12)[C@H]3O (some centres undefined),-4.1% (inactive)
10,O=C1c2ccccc2C(=O)c2c1cccc2N1CCN(Cc2ccccc2)CC1,34.3% (inactive)
11,C=CC(=O)OCCOCCOCCOCCOC(=O)C=C,-0.81% (inactive)
12,O=C(CN1C(=O)NC2(CCCCC2)C1=O)NCCc1c[nH]c2ccccc12,6.75% (inactive)
13,Cc1ccc(C)c(OCC(=O)N2CCN(C(=O)c3ccco3)CC2)c1,1.04% (inactive)
14,CCN1C(=O)/C(=C\N2CCOCC2)SC1=S,-9.93% (inactive)
15,CN1CCC(OC(=O)COc2ccc(Cl)cc2Cl)CC1,-6% (inactive)
16,O=C1NC(Cc2ccc(O)cc2)c2nc3ccc(Cl)cc3c(=O)n2-c2ccccc21 (centres undefined),12.8% (inactive)
17,COc1ccc2cc1Oc1ccc(cc1)C[C@H]1c3cc(c(OC)cc3CCN1C)Oc1c(O)c(OC)cc3c1[C@H](C2)N(C)CC3,59% (active)
18,O=C(OCC1O[C@@H](OC(=O)c2cc(O)c(O)c(O)c2)[C@@H](OC(=O)c2cc(O)c(O)c(O)c2)[C@@H](OC(=O)c2cc(O)c(O)c(O)c2)[C@@H]1OC(=O)c1cc(O)c(O)c(O)c1)c1cc(O)c(O)c(O)c1 (some centres undefined),87.5% (active)
19,CCN1C(=O)/C(=C\N2CCN(c3cccc(Cl)c3)CC2)SC1=S,23.1% (inactive)
20,CCN1CC(CN(C)Cc2nc(-c3ccc(Cl)cc3)no2)CC1=O (centres undefined),18.3% (inactive)
21,O=C1c2ccccc2C(=O)c2c1cccc2N1CCN(CCO)CC1,10% (inactive)
22,Cn1c(CC2Sc3ccccc3NC2=O)nnc1SCC(=O)c1ccc(Cl)cc1 (centres undefined),-2.92% (inactive)
23,Nc1ccc(Nc2ccccc2)cc1,94.7% (active)

row,Compound,inhibition
1,CCCCN(C(=O)c1ccc(C)o1)c1c(N)n(CCCC)c(=O)[nH]c1=O,-0.55% (inactive)
2,COc1ccccc1-c1n[nH]c2c1[C@H](C)CC[C@H]2C(C)C,-22.4% (inactive)
3,CC1CCC2(CC1)NC(=O)N(Cc1nnc(-c3cccs3)o1)C2=O (centres undefined),11.6% (inactive)
4,CC(C)CCNc1nc(N2CCCC2)c2c(c1C#N)CCN(C)C2,55.6% (active)
5,CCN1C(=O)/C(=C\N2CCN(c3ccccc3)CC2)SC1=S,49.4% (active)
6,O=c1oc(-c2ccccc2NS(=O)(=O)c2ccc(Cl)cc2)nc2ccccc12,6.42% (inactive)
7,CCc1nc2ccc(C(=O)N3CCN(c4cccc(Cl)c4)CC3)cc2nc1CC,-11.3% (inactive)
8,Cc1ccc(S(=O)(=O)N2CCN=C2SCc2c(F)cccc2Cl)cc1,11.2% (inactive)
9,O=C(c1ccc(F)cc1)N1CCC(C(=O)N2CCN(S(=O)(=O)c3ccccc3Br)CC2)CC1,5.69% (inactive)
10,C=CCOc1ccc(/C=C/C(=O)OCC(=O)NC(C)c2ccc(F)cc2)cc1 (centres undefined),5.51% (inactive)
11,C[C@H](NC(=O)c1ccccc1)C(=O)OCC(=O)c1c[nH]c2ccccc12,-2.69% (inactive)
12,NC(=O)COc1ccc(/C=N/NC(=O)C2CCCN2S(=O)(=O)c2ccc(Cl)cc2)cc1 (centres undefined),11% (inactive)
13,Cc1cccc(N2CCN(C(C)C(=O)N3CCc4ccccc43)CC2)c1C (centres undefined),18.7% (inactive)
14,COc1ccc(CSc2nnnn2-c2ccc(O)cc2)cc1F,-18.7% (inactive)
15,CN1CCN(c2ccc(NC(=O)COc3ccc(Cl)cc3Cl)cc2)CC1,54.8% (active)
16,CCc1ccc(S(=O)(=O)Nc2ccc(C)c(NS(C)(=O)=O)c2)cc1,-2.02% (inactive)
17,N=c1n(Cc2ccc(Cl)cc2)c2ccccc2n1CC(O)c1ccco1 (centres undefined),16.6% (inactive)
18,COc1cc(NC(=O)COC(=O)CSc2ccc3ccccc3c2)c(C)cc1[N+](=O)[O-],26.5% (inactive)
19,O=C(Cn1cnc2ccccc2c1=O)NNC(=O)c1ccccc1F,9.97% (inactive)
20,CC(C)(C)Nc1nc(-c2ccccn2)nc2ccccc12,47.1% (active)
21,Cc1snc(SCc2c(F)cccc2Cl)c1C#N,10% (inactive)
22,CCC(=O)Nc1ccc(C(=O)N2CCN(C(=O)c3ccco3)CC2)cc1,-4% (inactive)
23,CCOC(=O)c1cc(C#N)c(N2CCCCC2)nc1-c1ccccc1,-11.5% (inactive)

row,Compound,inhibition
1,C#CCOCCOCCOCCNc1nc(N2CCN(C(=O)CCCCCCCCCCNC(=O)Cn3cc(CCCCCN)nn3)CC2)nc(N2CCN(C(=O)CCCCCCCCCCNC(=O)[C@H](CO)n3cc(CCCSC)nn3)CC2)n1,75.8% (active)
2,N#C/C(=C/c1ccc(N2CCOCC2)o1)C(=O)N1CCOCC1,7.19% (inactive)
3,COc1ccc(OC)c(CN2CCN(C(=O)CNC(=O)c3cc(C)cc(C)c3)CC2)c1,5.26% (inactive)
4,O=C(c1cc2cc(F)ccc2[nH]1)N1CCN(c2ccc(F)cc2)CC1,18.5% (inactive)
5,COC(=O)C1CCN(C(=O)c2cc(=O)[nH]c3ccccc23)CC1,-5.95% (inactive)
6,O=C(CCN1C(=O)COc2ccccc21)NCCCN1CCN(c2ccc(F)cc2)CC1,35.5% (inactive)
7,COP1(=O)C[C@@H](O)[C@@H](O)[C@@H](COCc2ccccc2)O1 (some centres undefined),-5.04% (inactive)
8,O=C(c1cccc(C(=O)N2CCN(c3ccc(F)cc3)CC2)c1)N1CCN(c2ccc(F)cc2)CC1,62.3% (active)
9,COc1c(O)ccc2c1CN1CCc3cc4c(cc3C1C2)OCO4 (centres undefined),16.4% (inactive)
10,O=C(c1ccccc1Oc1ccccc1)N1CCN(c2ccc(F)cc2)CC1,-29.3% (inactive)
11,CCOC(=O)N1CCN(S(=O)(=O)c2ccc(-n3cnnn3)cc2)CC1,-0.87% (inactive)
12,Cn1cnc(S(=O)(=O)Nc2ccc3c(c2)OCCO3)c1,-9.35% (inactive)
13,CN(C)c1ccc(C(CNC(=O)c2ccc(F)cc2)c2c[nH]c3ccccc23)cc1 (centres undefined),55.9% (active)
14,CC(C)(C)OC(=O)C[C@@H]1C/C=C\C[C@@H](CC(=O)N(CCO)Cc2ccccc2)C(=O)N[C@H](Cc2ccccc2)COC1=O,14.3% (inactive)
15,COc1ccccc1OCC(=O)Nc1c2c(nn1-c1ccc(F)cc1)CS(=O)(=O)C2,-4.94% (inactive)
16,Cc1cc(=O)n(C)c(=O)n1CCCNc1ccccc1,2.85% (inactive)
17,CC(NC(=O)COC(=O)Cn1cc(C(F)(F)F)ccc1=O)c1ccccc1 (centres undefined),4.36% (inactive)
18,CC1(C)CC[C@@]2(C(=O)O)C(C1)C1=CCC3[C@@]4(C)CC[C@H](O)C(C)(C)C4CC[C@@]3(C)[C@]1(C)C[C@H]2O (some centres undefined),21.2% (inactive)
19,O=C(Nc1ccc(Cl)cc1)N1CCc2[nH]c3ccccc3c2C1,14.6% (inactive)
20,O=C(OCC(=O)N1CCc2ccccc21)c1ccc([N+](=O)[O-])cc1,18% (inactive)
